± gives the standard deviation.

This passage reports NF-kB reporter, IRF reporter and viability score results from the supplement of paper PMC10646978.

Conditions in all cases: modulator concentration 10 µM
The test system of assay [1] is RAW-Dual (murine macrophage reporter line). Nature of the assay: NF-kB reporter (SEAP) activity fold change vs agonist alone; higher = enhanced NF-kB activity. The method, boiled down: (§1)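 RAW-Dual murine macrophage reporter cells were seeded at 50 000 per well in 384-well plates and pre-incubated 1 hour at 37 °C with compound pin-transferred to 10 μM final. After 1 hour, a PRR agonist was added and cells incubated overnight. Supernatant NF-κB (SEAP, QUANTI-Blue, 620 nm absorbance) and IRF (Lucia luciferase, QUANTI-Luc, luminescence) signals were divided by the mean agonist-only control on the same plate to give fold change. Two replicate plates were averaged, with errors by propagation.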

The test system is the same in assay [2]. In words: IRF reporter (Lucia luciferase) activity fold change vs agonist alone; higher = enhanced IRF activity. The method, boiled down:
as §1

Assay [3] has the same test system. Nature of the assay: viability score (confluency relative to resting cells, overnight) (fraction); higher = more viable, active = viable (0.7 or more). The method, boiled down: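 Confluency was the readout: RAW-Dual macrophages were imaged with IncuCyte after an overnight exposure to compound at 10 μM final. IncuCyte software produced two masks over all imaged wells. The viability score expresses confluency against resting cells, and both masks had to exceed 70% of resting cells for a compound to meet the cutoff.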

Setting [4] is: agonist: CpG ODN 1826 0.5 ug/mL.

In the case of `C=CC(C)(O)CCC=C(C)C` (stereo unspecified), the values for the NF-kB reporter in assay [1] (setting [4]), in assay [1] (agonist: LPS 0.1 ug/mL) and in assay [1] (agonist: MPLA […]) were 0.988 ± 0.085, 0.841 ± 0.062 and 0.999 ± 0.11, respectively. In addition, the values for the IRF reporter in assay [2] (agonist: 3'3'-cGAMP 10 ug/mL), in assay [2] (agonist: LPS 0.1 ug/mL) and in assay [2] (agonist: MPLA […]) were 1.01 ± 0.038, 1.22 ± 0.16 and 1.34 ± 0.28, respectively. Also, the viability score in assay [3] was 1.03 (active).
Consider `COc1cc(NC(=O)COc2cc(C)c(Cl)c(C)c2)cc(OC)c1`, for which the NF-kB reporter is 1.02 ± 0.18 in assay [1] (setting [4]), 0.954 ± 0.078 in assay [1] (agonist: LPS 0.1 ug/mL) and 0.854 ± 0.098 in assay [1] (agonist: MPLA […]). Also, the IRF reporter in assay [2] (agonist: 3'3'-cGAMP 10 ug/mL) was 0.93 ± 0.025; in assay [2] (agonist: LPS 0.1 ug/mL), 1.06 ± 0.12; in assay [2] (agonist: MPLA […]), 1.04 ± 0.12. In addition, the viability score in assay [3] is 1 (active).
Turning to `O=C(NC12CC3CC(CC(C3)C1)C2)N1CCOCC1`, the figures for the NF-kB reporter in assay [1] (setting [4]), in assay [1] (agonist: LPS 0.1 ug/mL) and in assay [1] (agonist: MPLA […]) were 0.95 ± 0.16, 1.02 ± 0.084 and 0.989 ± 0.12, respectively. In addition, the IRF reporter stood at 0.993 ± 0.027 in assay [2] (agonist: 3'3'-cGAMP 10 ug/mL), 1.22 ± 0.21 in assay [2] (agonist: LPS 0.1 ug/mL) and 1.32 ± 0.17 in assay [2] (agonist: MPLA […]). Further, in assay [3], the viability score was 0.967 (active).
As for `C[N+]1(C)CCC(OC(=O)C(O)(c2ccccc2)C2CCCC2)C1` (stereo unspecified) [Prestw-746], the NF-kB reporter worked out at 0.923 ± 0.061 in assay [1] (setting [4]), 0.998 ± 0.066 in assay [1] (agonist: LPS 0.1 ug/mL) and 0.943 ± 0.062 in assay [1] (agonist: MPLA […]). In addition, the IRF reporter in assay [2] (agonist: 3'3'-cGAMP 10 ug/mL) turned out to be 0.949 ± 0.031; in assay [2] (agonist: LPS 0.1 ug/mL) it was 1.24 ± 0.16; in assay [2] (agonist: MPLA […]), 1.13 ± 0.17. Besides, the viability score in assay [3] is 1.01 (active).
On to `COc1cc(C=C2NC(=O)NC2=O)cc(I)c1OCc1ccccc1`, for which the NF-kB reporter amounted to 0.986 ± 0.082 in assay [1] (setting [4]), 1.09 ± 0.066 in assay [1] (agonist: LPS 0.1 ug/mL) and 0.93 ± 0.098 in assay [1] (agonist: MPLA […]). Further, the values for the IRF reporter in assay [2] (agonist: 3'3'-cGAMP 10 ug/mL), in assay [2] (agonist: LPS 0.1 ug/mL) and in assay [2] (agonist: MPLA […]) were 1.05 ± 0.025, 1.37 ± 0.15 and 1.12 ± 0.23, respectively. Also, the viability score in assay [3] was 1.01 (active).
Take `Cc1c(C(=O)OC(C)C)sc(NC(=O)C(F)(F)F)c1C(=O)OC(C)C`: the NF-kB reporter in assay [1] (setting [4]) turned out to be 1.4 ± 0.08; in assay [1] (agonist: LPS 0.1 ug/mL), 1.01 ± 0.076; in assay [1] (agonist: MPLA […]) it was 1.05 ± 0.032. Besides, the IRF reporter in assay [2] (agonist: 3'3'-cGAMP 10 ug/mL) stood at 0.781 ± 0.028; in assay [2] (agonist: LPS 0.1 ug/mL), 0.937 ± 0.067; in assay [2] (agonist: MPLA […]), 1.19 ± 0.22. Further, in assay [3], the viability score is 0.993 (active).
Turning to `CCOc1ccccc1NC(=O)Nc1ccc2c(c1)CC(=O)N2CC`, the results for the NF-kB reporter in assay [1] (setting [4]), in assay [1] (agonist: LPS 0.1 ug/mL) and in assay [1] (agonist: MPLA […]) were 1.17 ± 0.083, 0.945 ± 0.092 and 0.998 ± 0.028, respectively. Further, the IRF reporter came to 0.694 ± 0.037 in assay [2] (agonist: 3'3'-cGAMP 10 ug/mL), 0.844 ± 0.077 in assay [2] (agonist: LPS 0.1 ug/mL) and 0.797 ± 0.089 in assay [2] (agonist: MPLA […]). Further, in assay [3], the viability score is 0.998 (active).
As for `CC1=NN(C(=O)c2cccnc2)C(O)(c2ccccc2)C1` (stereo unspecified), the NF-kB reporter in assay [1] (setting [4]) is 0.893 ± 0.071; in assay [1] (agonist: LPS 0.1 ug/mL) it was 0.969 ± 0.1; in assay [1] (agonist: MPLA […]), 0.949 ± 0.041. The IRF reporter in assay [2] (agonist: 3'3'-cGAMP 10 ug/mL) amounted to 0.951 ± 0.09; in assay [2] (agonist: LPS 0.1 ug/mL) it was 1.05 ± 0.13; in assay [2] (agonist: MPLA […]) it was 1.1 ± 0.2. The viability score in assay [3] was 0.994 (active).
As to `N#Cc1c(NC(=O)c2cccc3ccccc23)sc2c1CCCC2`, the results for the NF-kB reporter in assay [1] (setting [4]), in assay [1] (agonist: LPS 0.1 ug/mL) and in assay [1] (agonist: MPLA […]) were 1.67 ± 0.13, 0.863 ± 0.073 and 1.14 ± 0.12, respectively. Besides, the IRF reporter was 0.616 ± 0.019 in assay [2] (agonist: 3'3'-cGAMP 10 ug/mL), 1.35 ± 0.18 in assay [2] (agonist: LPS 0.1 ug/mL) and 1.48 ± 0.23 in assay [2] (agonist: MPLA […]). Further, in assay [3], the viability score is 0.879 (active).
Consider `CCNc1nc(S)nc(NC(C)C)n1`, for which the NF-kB reporter in assay [1] (setting [4]) stood at 1.13 ± 0.085; in assay [1] (agonist: LPS 0.1 ug/mL) it was 1.03 ± 0.051; in assay [1] (agonist: MPLA […]) it was 1.02 ± 0.024. For the same compound, the IRF reporter in assay [2] (agonist: 3'3'-cGAMP 10 ug/mL) turned out to be 0.731 ± 0.041; in assay [2] (agonist: LPS 0.1 ug/mL), 0.98 ± 0.13; in assay [2] (agonist: MPLA […]), 0.927 ± 0.11. Further, in assay [3], the viability score is 0.991 (active).
`COc1ccc(C(=O)N2CC(n3cc(CN4CCCC4=O)nn3)C2)cc1F`: the NF-kB reporter in assay [1] (setting [4]) amounted to 1.19 ± 0.1; in assay [1] (agonist: LPS 0.1 ug/mL), 1.01 ± 0.077; in assay [1] (agonist: MPLA […]) it was 1 ± 0.045. The IRF reporter in assay [2] (agonist: 3'3'-cGAMP 10 ug/mL) came out at 1.05 ± 0.088; in assay [2] (agonist: LPS 0.1 ug/mL), 1.01 ± 0.067; in assay [2] (agonist: MPLA […]), 0.952 ± 0.14. For the same compound, the viability score in assay [3] is 0.999 (active).
Regarding `C1N2CN3CN1CN(C2)C3`, the NF-kB reporter was found to be 1.07 ± 0.085 in assay [1] (setting [4]), 1.04 ± 0.054 in assay [1] (agonist: LPS 0.1 ug/mL) and 1.03 ± 0.033 in assay [1] (agonist: MPLA […]). For the same compound, the IRF reporter in assay [2] (agonist: 3'3'-cGAMP 10 ug/mL) worked out at 0.961 ± 0.055; in assay [2] (agonist: LPS 0.1 ug/mL), 0.958 ± 0.092; in assay [2] (agonist: MPLA […]), 0.949 ± 0.076. The viability score in assay [3] is 1 (active).
Take `NC(=O)CCC(N)C(=O)O` (stereo unspecified): the NF-kB reporter amounted to 1.13 ± 0.32 in assay [1] (setting [4]), 0.935 ± 0.051 in assay [1] (agonist: LPS 0.1 ug/mL) and 1.03 ± 0.1 in assay [1] (agonist: MPLA […]). Also, the IRF reporter in assay [2] (agonist: 3'3'-cGAMP 10 ug/mL) stood at 0.883 ± 0.049; in assay [2] (agonist: LPS 0.1 ug/mL), 1.1 ± 0.16; in assay [2] (agonist: MPLA […]), 0.999 ± 0.097. Further, the viability score in assay [3] is 0.997 (active).
